Compound activity (PubChem BioAssay)
KCNQ2 block = rat KCNQ2 potassium channel inhibitors, primary screen, cell-based, CHO-K1, FluxOR thallium flux, B-score; 20 min; active compounds read low; 1.1% of 310,000 active; Potassium voltage-gated channel subfamily KQT member 2 (Rattus norvegicus), O88943; B-score at 10 µM;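 active = fluorescence ratio B-score at most minus 3 library SDs, with starting brightness B-score within 2 library SDs, cut at about -5.5 in these data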
Target sequence (O88943 whole entry, looked up): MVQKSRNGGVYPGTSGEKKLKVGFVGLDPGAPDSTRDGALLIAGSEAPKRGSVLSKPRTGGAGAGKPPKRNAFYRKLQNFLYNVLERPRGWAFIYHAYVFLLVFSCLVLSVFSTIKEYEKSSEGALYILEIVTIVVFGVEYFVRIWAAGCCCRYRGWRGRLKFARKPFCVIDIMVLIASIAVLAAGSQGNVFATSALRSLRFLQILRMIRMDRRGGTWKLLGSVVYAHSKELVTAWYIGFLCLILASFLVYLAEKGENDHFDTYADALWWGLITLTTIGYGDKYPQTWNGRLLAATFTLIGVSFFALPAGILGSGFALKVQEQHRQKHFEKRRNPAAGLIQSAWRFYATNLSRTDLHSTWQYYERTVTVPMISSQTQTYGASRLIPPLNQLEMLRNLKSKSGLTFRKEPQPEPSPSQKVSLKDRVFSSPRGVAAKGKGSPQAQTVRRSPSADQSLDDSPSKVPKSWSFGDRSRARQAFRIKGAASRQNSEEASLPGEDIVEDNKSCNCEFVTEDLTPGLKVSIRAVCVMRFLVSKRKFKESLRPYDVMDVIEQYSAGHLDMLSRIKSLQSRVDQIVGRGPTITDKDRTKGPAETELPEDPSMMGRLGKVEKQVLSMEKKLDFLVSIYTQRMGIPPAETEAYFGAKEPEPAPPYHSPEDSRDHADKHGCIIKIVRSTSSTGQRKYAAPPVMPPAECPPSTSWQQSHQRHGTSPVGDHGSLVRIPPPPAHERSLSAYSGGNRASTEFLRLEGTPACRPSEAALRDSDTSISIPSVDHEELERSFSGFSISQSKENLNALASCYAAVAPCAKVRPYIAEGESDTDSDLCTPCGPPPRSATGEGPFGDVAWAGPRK
KCNQ2 pot = potentiators of rat KCNQ2 potassium channel; 0.54% of 310,000 active; B-score at 10 µM; CHO-K1 KCNQ2, FluxOR thallium flux fluorescence; active compounds read high; Potassium voltage-gated channel subfamily KQT member 2 (Rattus norvegicus), O88943; AID 2239, 2010;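 active = fluorescence ratio B-score at least 3 SD of library B-scores, with initial fluorescence B-score within 3 of them, cut at about 5.3 in these data; same plate scores as AID 2156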;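 note: B-score of peak minus minimum over baseline fluorescence ratio after K+ and Tl+ stimulus; positive B-score means potentiation of KCNQ2 with more thallium influx and brighter signal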
KCNQ2 block conf = rat KCNQ2 potassium channel inhibitors, confirmation, cell-based, thallium flux | shares compounds with KCNQ2 block | KCNQ2-expressing cells, inhibition; active compounds read low | activity change, negative = inhibition, % at 10 µM | 57% of 1,000 active;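 note: 0% = vehicle wells and values are ratio percent relative to vehicle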
KCNQ1 spec = human KCNQ1 channel inhibition, counter-screen for KCNQ2 inhibitor project, cell-based, FluxOR thallium flux; shares compounds with KCNQ2 block; KCNQ1-expressing cells, FluxOR thallium flux fluorescence; active compounds read low; activity change, negative = inhibition, % at 10 µM; 15% of 1,000 active;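 active = activity change at least 3 SD of negative controls below their mean in both duplicate wells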;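 note: CHO cells stably transfected with KCNQ1 and depolarized by potassium stimulus; peak minus minimum fluorescence over baseline after thallium addition; 0% = vehicle negative control and -100% = blank without thallium stimulus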
CHO Tl ctr = thallium flux change in parental CHO cells, counter-screen for KCNQ2 inhibitor project | activity change, % at 10 µM | 14% of 1,000 active | active compounds read low | shares compounds with KCNQ2 block;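 note: 0% = vehicle negative controls with stimulus buffer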
KCNQ2 patch conf = rat KCNQ2 channel inhibitors, confirmation, cell-based, automated patch clamp, single concentration; 49% of 550 active; calls only at 10 µM; AID 588531, 2011; shares compounds with KCNQ2 block; KCNQ2-expressing cells, automated patch clamp current
An asterisk follows results filed as active; i = inactive; x = no result shown; + = active, no number. Compounds with a hit are over-represented: about 1.6% of the library has one in this group of screens. Unless noted, the rule behind the calls is not given here.

SMILES	KCNQ2 block	KCNQ2 pot	KCNQ2 block conf	KCNQ1 spec	CHO Tl ctr	others
O=C(Nc1cccnc1)C1CCN(S(=O)(=O)c2ccc(Cl)cc2)CC1	i	x	x	x	x
CCCC(=O)Nc1ccc(C#Cc2ccccc2)cc1	i	x	x	x	x
CCC[C@@H]1C[C@@]1(CCC)[C@@H](NP(=O)(c1ccccc1)c1ccccc1)c1ccc(C(=O)OC)cc1	i	x	x	x	x
CCc1nc(SCC(=O)N2c3ccccc3CC2C)c2c(C)c(C)sc2n1 (stereo not given)	-6.7*	-6.7	-20%*	i	i	KCNQ2 patch conf=i
COc1ccc(C2CC(=O)c3cnc(NC(=O)c4cc(OC)cc(OC)c4)nc3C2)cc1 (stereo not given)	i	0.43	x	x	x
COc1ccc(C2SCC(=O)N2CC23CC4CC(CC(C4)C2)C3)cc1 (stereo not given)	-6.9*	-6.9	-33%*	i	i	KCNQ2 patch conf=i
COc1ccccc1Nc1nc(N)nc(CN2CCN(Cc3ccccc3)CC2)n1	-9.9*	-9.9	-18%*	i	i	KCNQ2 patch conf=i
O=C1Nc2cc3c(cc2C1=O)sc1ccccc13	i	0.11	x	x	x
CC1Cc2ccccc2N1C(=O)CNc1ccccc1N1CCCCC1 (stereo not given)	-8.4*	-8.4	i	i	i
CCCCN(CC)C(=O)c1cccc(Cl)c1	i	1.7	x	x	x
Cc1ccccc1CC1(CO)CCCN(C(=O)c2cccc(Cl)c2)C1 (stereo not given)	-6.8*	-6.8	-27%*	i	i	KCNQ2 patch conf=i
COc1ccccc1C(C)NCC(=O)Nc1c(F)cccc1F (stereo not given)	i	0.99	x	x	x
Cc1nc(Cl)c2c(n1)NC1=C(O2)C(=O)CCC1	i	x	x	x	x
NC(=O)COC(=O)c1oc2ccccc2c1CSc1ccc(Cl)cc1	i	x	x	x	x
COc1cc(C2CC(=O)N(c3ccc(C)cc3)C(=O)C2)cc(OC)c1OC	i	x	x	x	x
Cc1nn(C(C)C(=O)N2CCCCC2)c(=O)c2c1sc1ccccc12 (stereo not given)	-8.9*	-8.9	-30%*	i	i	KCNQ2 patch conf=+
CN(C)c1nnnn1-c1ccc(Oc2ncc(C(F)(F)F)cc2Cl)cc1	i	x	x	x	x
CCOP(=O)(OCC)C(NC(=O)Nc1c(C)cc(C)cc1C)c1ccccc1 (stereo not given)	-9.2*	-9.2	-21%*	i	i	KCNQ2 patch conf=+
CC(=O)Oc1ccc2c3c(c(=O)oc2c1)CCCC3	i	0.71	x	x	x
CN(CC(=O)Nc1ccc(F)cc1)C(=O)COC(=O)c1cc(S(=O)(=O)N(C)C)ccc1N1CCCC1	i	x	x	x	x
CCN(CC(=O)NCc1ccc(F)cc1)C(=O)c1oc2ccccc2c1C	i	x	x	x	x
CC(C)(C)N(Cc1ccccc1)C(=O)COC(=O)c1cccc([N+](=O)[O-])c1	-7*	-7	i	i	i
Cc1cc(C(=O)NCc2ccccc2Cl)c2ccccc2n1	-7.2*	-7.2	-22%*	i	i	KCNQ2 patch conf=i
COc1cc2c(C(=O)N3CCN(c4ccccc4C)CC3)c(C)oc2cc1Br	-11*	-11	-22%*	i	i	KCNQ2 patch conf=i
CC1CCCC(C)N1C(=O)COC(=O)c1ccc(F)c(S(=O)(=O)N2CCOCC2)c1 (stereo not given)	i	x	x	x	x
Cc1cc(Cl)ccc1OCC(=O)NCCOc1nc(N2CCCCC2)nc(N2CCOCC2)n1	i	x	x	x	x
COc1cc(OC)c(C2CC(=O)N3CN(C)CSC3=C2C#N)cc1OC (stereo not given)	i	1.3	x	x	x
COc1cccc(OC)c1C(=O)Nc1ccccc1Sc1ccccc1	-7*	-7	i	i	i
O=C(/C=C/c1cn(-c2ccccc2)nc1-c1cccnc1)N1CCCCC1	i	x	x	x	x
Cc1ccc(NC(=O)CCNCc2ccco2)cc1S(=O)(=O)N(C)C	i	x	x	x	x
